G9a block: blocks human histone lysine methyltransferase G9a; Q96KQ7; G9a H3K9 monomethylation, AlphaScreen, 2 h; Potency, µM (series often up to 102 µM), for the others: at the highest dose activity, negative = inhibition, hits mostly inhibitors; actives 8.8% (n = 350,000); AID 504332; also: % is scaled to controls: 0 for no effect and ±100 for the full control effect; nearly all actives have a fitted effect of over 75% in size
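Chemiluminescent proximity detection of H3K9 monomethylation, read after 10 min bead incubation in the dark. Reaction: 20 nM G9a, 500 nM biotin-H3K9 peptide, 20 uM SAM cofactor, 2 h, room temperature, following 15 min enzyme-compound preincubation.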
Sfp inh: Sfp phosphopantetheinyl transferase inhibition; Q9F4F7; Biochemical Sfp PPTase activity, qHTS; Potency, µM, inactives show largest response in the series, negative = inhibition, most hits filed as inhibitors; actives 3.5% (n = 310,000); AID 1490;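 also: the enzyme is Sfp with the accession as filed and its product quenches rhodamine fluorescence; 0% = enzyme reaction without inhibitor and -100% = no enzyme wells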
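Step 1, compound plus 15 nM Sfp-PPTase, 15 min, room temperature. Step 2, add rhodamine-CoA (5 uM) and BHQ-2-YbbR (12.5 uM). Step 3, read 525/598 nm fluorescence at 0 and 30 min.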
BAZ2B inh: blocks human BAZ2B | Q9UIF8 | AlphaScreen BAZ2B-H3K14Ac peptide displacement | Potency, µM (doses to about 114 µM), inactives show top-dose activity change, negative = inhibition, usual class: inhibitors | actives 4.4% (n = 360,000) | AID 504333; also: % is scaled to controls: 0 for no effect and ±100 for the full control effect; nearly all actives have a fitted effect of over 60% in size
Target sequence (Q9UIF8 whole entry, looked up): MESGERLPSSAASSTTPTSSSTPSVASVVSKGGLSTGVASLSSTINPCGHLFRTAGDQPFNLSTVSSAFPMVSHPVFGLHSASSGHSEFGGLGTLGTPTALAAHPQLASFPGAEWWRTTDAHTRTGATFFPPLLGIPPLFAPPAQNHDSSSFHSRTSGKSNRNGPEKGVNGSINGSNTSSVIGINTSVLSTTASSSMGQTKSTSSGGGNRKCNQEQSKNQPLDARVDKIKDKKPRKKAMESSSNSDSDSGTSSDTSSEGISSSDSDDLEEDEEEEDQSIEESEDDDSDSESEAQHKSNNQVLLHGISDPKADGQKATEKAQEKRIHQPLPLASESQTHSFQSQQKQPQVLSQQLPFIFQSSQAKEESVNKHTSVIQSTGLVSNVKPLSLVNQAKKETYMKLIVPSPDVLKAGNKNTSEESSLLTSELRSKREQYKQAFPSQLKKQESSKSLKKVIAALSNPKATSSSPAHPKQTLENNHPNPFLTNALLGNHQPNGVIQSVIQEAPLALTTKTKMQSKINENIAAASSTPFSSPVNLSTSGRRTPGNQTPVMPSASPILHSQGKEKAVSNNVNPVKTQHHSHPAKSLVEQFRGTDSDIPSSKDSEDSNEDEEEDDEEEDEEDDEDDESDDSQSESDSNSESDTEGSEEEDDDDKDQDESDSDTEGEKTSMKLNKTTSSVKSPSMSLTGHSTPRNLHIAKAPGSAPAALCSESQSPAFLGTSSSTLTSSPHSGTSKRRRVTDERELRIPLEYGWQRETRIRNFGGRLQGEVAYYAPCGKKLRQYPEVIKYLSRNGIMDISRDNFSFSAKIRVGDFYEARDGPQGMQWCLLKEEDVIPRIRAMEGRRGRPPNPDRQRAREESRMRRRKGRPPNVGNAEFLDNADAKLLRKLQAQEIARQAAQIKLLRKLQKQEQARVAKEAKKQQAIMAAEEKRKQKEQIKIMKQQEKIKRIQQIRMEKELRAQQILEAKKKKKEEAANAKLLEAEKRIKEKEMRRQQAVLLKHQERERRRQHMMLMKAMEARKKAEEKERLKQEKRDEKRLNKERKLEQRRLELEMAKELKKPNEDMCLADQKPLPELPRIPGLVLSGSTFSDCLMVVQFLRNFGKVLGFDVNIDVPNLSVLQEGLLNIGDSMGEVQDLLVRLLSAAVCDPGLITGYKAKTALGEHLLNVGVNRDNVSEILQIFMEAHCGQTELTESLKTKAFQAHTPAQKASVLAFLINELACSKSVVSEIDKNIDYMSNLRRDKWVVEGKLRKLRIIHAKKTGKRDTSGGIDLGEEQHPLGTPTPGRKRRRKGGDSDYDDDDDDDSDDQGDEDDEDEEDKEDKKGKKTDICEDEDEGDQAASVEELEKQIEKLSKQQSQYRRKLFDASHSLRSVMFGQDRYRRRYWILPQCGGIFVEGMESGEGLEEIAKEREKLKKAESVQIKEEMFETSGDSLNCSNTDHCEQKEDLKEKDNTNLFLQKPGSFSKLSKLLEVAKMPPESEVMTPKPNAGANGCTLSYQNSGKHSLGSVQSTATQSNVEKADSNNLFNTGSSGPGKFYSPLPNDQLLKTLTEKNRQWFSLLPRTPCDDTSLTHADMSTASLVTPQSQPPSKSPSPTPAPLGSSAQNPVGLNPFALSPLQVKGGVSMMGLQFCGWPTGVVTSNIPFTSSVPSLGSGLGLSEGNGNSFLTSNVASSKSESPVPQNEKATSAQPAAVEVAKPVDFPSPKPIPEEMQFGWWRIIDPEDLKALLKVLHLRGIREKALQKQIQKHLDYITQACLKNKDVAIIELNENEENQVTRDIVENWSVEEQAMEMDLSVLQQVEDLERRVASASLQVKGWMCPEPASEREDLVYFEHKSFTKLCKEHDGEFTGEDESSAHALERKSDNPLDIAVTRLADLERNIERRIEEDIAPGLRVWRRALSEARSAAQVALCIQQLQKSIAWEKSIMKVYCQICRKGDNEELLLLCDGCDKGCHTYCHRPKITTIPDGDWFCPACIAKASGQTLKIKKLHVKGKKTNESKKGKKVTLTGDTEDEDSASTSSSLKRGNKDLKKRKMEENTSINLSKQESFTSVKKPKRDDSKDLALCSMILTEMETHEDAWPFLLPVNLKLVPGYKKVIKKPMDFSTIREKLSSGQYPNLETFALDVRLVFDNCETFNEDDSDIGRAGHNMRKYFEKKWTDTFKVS
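BAZ2B 50 nM plus b-H3(5-23)K14Ac 50 nM, PBS pH 7.4/0.01% Tween-20, 30 min RT; compound added (max 110 uM), 30 min RT; streptavidin donor/Ni-chelate acceptor beads 10 ug/mL final, 20 min dark; AlphaScreen read.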
PLK1 PBD block: PLK1 (human) polo-box domain binding inhibition. P53350. Plk1 PBD binding of FITC phosphopeptide, fluorescence polarization. Potency, µM, inactives show max response, negative = inhibition, actives largely listed as inhibitors. actives 2.8% (n = 360,000); also: series mostly up to about 57 µM; % is scaled to controls: 0 for no effect and ±100 for the full control effect; nearly all actives have a fitted effect of over 65% in size
JMJD2A Tudor: inhibitors of human JMJD2A Tudor domain | AlphaScreen JMJD2A-Tudor / H3K4me3 peptide binding | Potency, µM (highest dose often 114 µM), for inactives: at the top dose activity change, negative = inhibition, usual class: inhibitors | actives 4.4% (n = 390,000); also: % is scaled to controls: 0 for no effect and ±100 for the full control effect; nearly all actives have a fitted effect of over 50% in size
HP1b chromo inh: HP1-beta chromodomain-methylated histone interaction inhibition. AlphaScreen HP1-beta / biotin-H3K9me3 peptide binding. Potency, µM (top dose mostly 114 µM), inactives show at the highest dose activity change, negative = inhibition, hits mostly inhibitors. actives 0.56% (n = 390,000). AID 540317; also: nearly all actives have a fitted effect of over 70% in size
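HP1-beta protein (50 nM final) preincubated 30 min at room temperature with biotinylated H3(1-18)K9me3 peptide (50 nM) in PBS pH 7.4, 0.01% Tween-20, then compound added for 30 min. AlphaScreen streptavidin donor/nickel chelate acceptor beads (10 ug/mL final), 30 min dark, luminescence read.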
Active calls of the source: *; ? = inconclusive; . = no result shown; [ ] = remark or other dose. An excerpt weighted towards active compounds, which were near 12% of everything screened. Calls follow the shape of the dose curve; as a rule, active = well fitted curve in the direction sought with a large enough effect; inconclusive = small, poorly fitted or top-dose-only effect, or another doubt; inactive = no such curve, though single readings can be large; an effect the other way counts as inactive or inconclusive. Potency is read from the fitted curve at half-maximal effect.

SMILES | G9a block | Sfp inh | BAZ2B inh | PLK1 PBD block | JMJD2A Tudor | HP1b chromo inh
COc1ccc(OC)c(NC(=O)CC2SC(=Nc3ccc(F)cc3)N(CCC3=CCCCC3)C2=O)c1 (stereo not given) | 50µM* | 6% | ? | -3% | -24% | 5%
COc1cccc(-c2n[nH]c(=S)n2Cc2ccco2)c1 | 3.2µM* | 32µM* | -36% | ? | 20µM* | -23%
Cc1ccc(C)c(Nc2c([N+](=O)[O-])cc(C(=O)N3CC(=O)Nc4ccccc43)cc2[N+](=O)[O-])c1 | 18µM* | -1% | 25µM* | -2% | ? | ?
Cn1c(=O)n(C)c2cc(N3CCOCC3)c(NS(=O)(=O)c3cccc(C#N)c3)cc21 | 6.3µM* | . | 22µM* | . | 50µM* | ?
Cc1ccc(Cl)cc1NC(=O)C1CCN(c2nc3ccccc3n3cccc23)CC1 | -32%[59 µM] | . | -29% | . | -25% | 10%
NS(=O)(=O)c1ccc(CCNC(=O)CNS(=O)(=O)c2cccc(Br)c2)cc1 | -3%[59 µM] | -14% | ? | 5.3µM* | 3% | 44%
COc1ccccc1C(O)c1nccn1C (stereo not given) | ? | 12% | -7% | 1% | -23% | 13%
COc1ccccc1OCCOCCOc1ccc(C)cc1[N+](=O)[O-] | 3%[59 µM] | 0% | 5% | -8% | -19% | 29%
Cc1cc(C)c2c(=O)c(C#N)coc2c1 | . | -3% | 4% | 17µM* | 3% | 75%
Cc1[nH]n2c(=O)cc(C(C)C)nc2c1-c1ccccc1 | 0% | 10% | 0% | 1% | -17% | 15%
O=C1c2ccccc2C(=O)c2cc(S(=O)(=O)Nc3ccccc3)ccc21 | ? | -25% | 11µM* | 8% | ? | ?
CCCc1cc(=O)oc2cc(OCC(=O)Nc3ccccn3)ccc12 | . | -9% | -8% | -4% | -16% | 29%
Cc1nc2cc(NC(=O)Nc3ccc(N4CCOCC4)cc3)ccc2n1C | 8.9µM* | 8% | -22% | -2% | -19% | 18%
COc1ccc(CNC(=O)C2CCN(c3nc(-c4ccccc4)nc4c3CCC4)CC2)cc1 | 26% | 50µM* | -23% | 8% | -19% | 27%
COc1ccc(-n2c3c(cc(-c4nc(-c5ccc(C)cc5)cs4)c2=O)C(=O)CC(C)(C)C3)cc1 | 2%[59 µM] | . | 7% | . | 3% | 76%
CC1=C(C#N)C(=O)NC(=O)/C1=C\c1ccc(-c2cc(C)c(C)cc2[N+](=O)[O-])o1 | 10µM* | 50µM* | 45µM* | 4.7µM* | 56µM* | ?
CCN(CC#CCC1(O)c2ccccc2-c2ccccc21)CCO | -11%[0.0925 µM] | 89µM* | ? | -3% | 89µM* | -4%
CC(=O)c1ccc(NS(=O)(=O)c2ccc3[nH]c4c(c3c2)CCCCCC4)cc1 | -47%[59 µM] | . | ? | . | -34% | 19%[57 µM]
S=C(N/N=C/c1ccc2c(c1)OCO2)NC1CC2CCC1C2 (stereo not given) | 28% | 10% | ? | 4% | -14% | 3%
NS(=O)(=O)c1ccc(NC(=O)c2ccc(S(=O)(=O)N3CCc4ccccc43)cc2)cc1 | 32µM* | 6% | -14% | 2% | -26% | 28%
CC(=O)C(=Nc1ccccc1Cl)NNc1ccc(Cl)cc1 | 7.9µM* | -15% | 28µM* | -2% | 32µM* | 50µM*
CNC(=O)CSc1nc2ccccc2c(=O)n1-c1cc(OC)ccc1OC | 23%[59 µM] | 5% | -5% | 1% | 1% | 38%
COc1ccc(-c2nc3c4ccccc4ccn3c2CN2CCCCC2)cc1 | 40µM* | 13% | ? | 4% | ? | -3%
COC(=O)C(Cc1ccc(O)cc1)NC(=O)CCOc1ccc(OC)cc1 (stereo not given) | 13%[59 µM] | 24% | -5% | -12% | -10% | 38%
Nc1nc(SCC(=O)NCCO)nc2sc3c(c12)CCCC3 | 18% | 22% | -14% | 24µM* | -17%[11.4 µM] | -7%
SMILES | G9a block | Sfp inh | BAZ2B inh | PLK1 PBD block | JMJD2A Tudor | HP1b chromo inh
COCCNC(=O)CSc1nc(-c2ccc(C)cc2)nc2c1c(=O)n(C)c(=O)n2C | 12%[59 µM] | . | -1% | . | -5% | 16%[57 µM]
Cn1ncc2c(=O)[nH]c(N)nc21 | . | . | . | -6% | -10% | 1%
Cc1cc(C)n(CCOc2ccc(Cl)cc2Cl)n1 | 0% | 3% | 2% | -15% | -9%[57.1 µM] | 28%
Cc1cccc(N2CCN(c3ccc(N4C(=O)CCCC4=O)cc3[N+](=O)[O-])CC2C)c1 (stereo not given) | ? | -8% | 28µM* | -8% | ? | ?
C[C@@H](NC(=O)[C@@H]1Cc2ccccc2CN1)C(=O)NC1CCCCC1 | ? | 14% | -20% | -9% | -9% | 20%
S=C(NCc1ccccc1)Nc1ccc(Cl)cc1 | -5% | 6% | 0% | 5% | 6% | 44%
O=C(NCc1ccccc1F)C1CCN(Cc2cc3ccccc3n2Cc2cccc(Cl)c2)CC1 | -1%[59 µM] | . | -19% | . | -14% | 24%
CC(C)Nc1nc(C#N)nc(Nc2ccccc2)n1 | . | . | . | . | -16% | .
CC1(C)NC(=O)N(CCC(=O)Nc2ccc(C(C)(C)C)cc2)C1=O | . | . | . | 2% | . | .
O=C(N/N=C/c1ccc(O)c(O)c1)c1cccc(S(=O)(=O)N2CCCC2)c1 | 40µM* | . | -38% | -7% | 7.9µM* | -23%
C/C(C/C(C)=C1/SC(=S)NC1=O)=C1\SC(=S)NC1=O | 28µM* | 79µM* | -16% | 19µM* | ? | ?
CCOC(=O)c1c(NC(=O)CSc2nnnn2-c2ccc(OC)cc2)sc(C)c1C | ? | 5µM* | -35% | 2.1µM* | 50µM* | ?
COc1ccc(N/N=C(/C(C)=O)N2CCCc3ccccc32)cc1 | . | -23% | ? | 9% | 35µM* | ?
CCc1cc(=O)oc2cc(C)cc(OCC(=O)N3CCC(C(=O)NC(C)C)(c4ccccc4)CC3)c12 | 0% | 13% | -19% | -1% | -9% | 13%
O=C(NCc1ccco1)/C(=C\c1ccco1)NC(=O)c1ccco1 | 45µM* | 45µM* | 10% | -6% | -20% | 23%
COc1ccc(/C=C2\SC(=S)N(CCCCCC(=O)Nc3cc(C)on3)C2=O)cc1OC | 1% | -25% | -13% | -7% | -6% | 11%
OC1CCCN(CC(O)COC(c2ccc(F)cc2)c2ccc(F)cc2)C1 (stereo not given) | 45µM* | ? | 50µM* | -4% | 10µM* | -12%
CN1C(=O)[C@H]2[C@@H](c3ccc(C(F)(F)F)cc3)N[C@]3(CCCN(Cc4cccn4C)C3=O)[C@H]2C1=O | . | . | . | -10% | . | .
